# Experimental data from PubChem BioAssay.
# Activity calls are given as the source filed them. Unless noted, the rule behind the calls is not given here.
# What was measured:
# [1] = compound effects on lung adenocarcinoma cell viability – A549, calcein-AM fluorescence, 48 h, basal, profiling panel (AID 1162); settings: higher = more signal; note: test concentration not given here
# [2] = compound effects on differentiated 3T3-L1 adipocyte viability – cell-based, 3T3-L1 adipocytes, calcein-AM fluorescence, 48 h, basal, profiling panel (AID 1163); settings: 3T3-L1 adipocytes viability, higher = more signal; note: test concentration not given here
# [3] = compound effects on hepatocellular carcinoma cell viability – HepG2, calcein-AM fluorescence, 48 h, basal, profiling panel (AID 1164); settings: higher = more signal; note: test concentration not given here
# [4] = compound effects on multiple myeloma cell viability – MM1S, calcein-AM fluorescence, 48 h, basal, profiling panel (AID 1165); settings: higher = more signal;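 note: viability of MM1S multiple myeloma cells under basal unstimulated conditions; test concentration not given here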
# [5] = calcein-AM signal in unstimulated myeloma cells – cell-based, calcein-AM fluorescence, 48 h, PK04 Diversity Set, profiling panel (AID 1166); settings: RPMI8226 myeloma viability, higher = more signal;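 note: cells grown under basal conditions without added stimulus; test concentration not given here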
# [6] = JC-1 mitochondrial signal, unstimulated HepG2 cells – cell-based, JC-1 fluorescence, 24 h, 100 nL compound, profiling panel (AID 1167); settings: HepG2 mitochondrial potential, higher = more signal; note: test concentration not given here
# [7] = JC-1 mitochondrial signal, unstimulated adipocytes – cell-based, JC-1 fluorescence, 3T3-L1 adipocytes, 24 h, 100 nL compound, profiling panel (AID 1168); settings: JC-1 mitochondrial fluorescence, higher = more signal, called active from +8 up or from −8 down; note: test concentration not given here
# [8] = JC-1 mitochondrial signal, unstimulated myeloma cells – cell-based, JC-1 fluorescence, RPMI8226, 24 h, 100 nL compound, profiling panel (AID 1169); settings: JC-1 mitochondrial potential fluorescence, higher = more signal; note: test concentration not given here
# [9] = JC-1 mitochondrial signal, unstimulated MM1S myeloma – cell-based, JC-1 fluorescence, 24 h, 100 nL compound, profiling panel (AID 1170); settings: MM1S mitochondrial potential, higher = more signal; note: test concentration not given here
# [10] = resazurin metabolic signal in A549 cells – cell-based, resazurin fluorescence, 24 h, PK04 Diversity Set, profiling panel (AID 1171); settings: A549 viability, higher = more signal, called active from +8 up or from −8 down; note: test concentration not given here
# [11] = resazurin metabolic signal in HepG2 cells – cell-based, resazurin fluorescence, 24 h, PK04 Diversity Set, profiling panel (AID 1172); settings: HepG2 viability, higher = more signal; note: test concentration not given here
# [12] = budding yeast growth changes without added modifier – OD600, strain BY4716, 24 h, basal condition, primary screen (AID 1173); settings: S. cerevisiae BY4716 growth, OD600, 24 h; higher = more signal, called active from +8 up or from −8 down
# [13] = viability profiling in MM1S myeloma cells – cell-based, resazurin fluorescence, basal, 24 h, PK04 Diversity Set, profiling panel (AID 1174); settings: higher = more signal, called active from +8 up or from −8 down; note: test concentration not given here
# [14] = target: Dihydroorotate dehydrogenase (quinone), mitochondrial (Plasmodium falciparum (isolate 3D7)) (UniProt Q08210); experiment: inhibition of P. falciparum DHODH – biochemical, C-terminal His tag, absorbance 600 nm, primary screen (AID 1175); settings: PfDHODH enzyme, DCIP absorbance 600 nm; higher = more signal, called active from +8 up or from −8 down;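 note: recombinant parasite enzyme with a five histidine tag at its C terminus; test concentration not given here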
# Chain of Dihydroorotate dehydrogenase (quinone), mitochondrial (Plasmodium falciparum (isolate 3D7)) (Q08210 whole entry, looked up): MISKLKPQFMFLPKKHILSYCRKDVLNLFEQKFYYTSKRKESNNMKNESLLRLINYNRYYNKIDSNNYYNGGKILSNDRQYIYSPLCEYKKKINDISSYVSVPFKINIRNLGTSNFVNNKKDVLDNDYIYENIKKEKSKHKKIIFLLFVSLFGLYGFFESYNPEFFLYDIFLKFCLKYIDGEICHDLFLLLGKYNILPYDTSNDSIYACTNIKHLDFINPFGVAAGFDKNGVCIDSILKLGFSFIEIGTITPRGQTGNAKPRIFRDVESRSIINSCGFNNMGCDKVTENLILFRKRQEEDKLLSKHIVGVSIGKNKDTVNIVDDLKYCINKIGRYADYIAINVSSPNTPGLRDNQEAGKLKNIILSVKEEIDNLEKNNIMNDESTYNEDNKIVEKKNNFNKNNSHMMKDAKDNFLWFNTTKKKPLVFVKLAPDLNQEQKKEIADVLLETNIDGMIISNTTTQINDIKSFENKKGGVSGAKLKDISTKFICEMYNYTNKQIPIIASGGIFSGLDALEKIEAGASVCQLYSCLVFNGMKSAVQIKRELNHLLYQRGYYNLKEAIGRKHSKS
# [15] = inhibition of PAO1 biofilm formation – strain PAO1, LB-PBS medium, absorbance 600 nm, primary screen (AID 1176); note: test concentration not given here; settings: P. aeruginosa PAO1 growth/biofilm, A600, 12 h; higher = more signal
# [16] = growth modulation of vineyard yeast isolate – strain RM11-1a, OD600, basal, 24 h, primary screen (AID 1177);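 note: cultures grown under basal conditions with no added stressor; test concentration not given here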; settings: S. cerevisiae RM11-1a growth, OD600, 24 h; higher = more signal, called active from +8 up or from −8 down
# [17] = growth of efflux-deficient E. coli DRC39 – strain DRC39, OD650, 24 h, E. coli filamentation inducers, primary screen (AID 1178);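 note: growth measured as culture turbidity by optical density at 650 nm; test concentration not given here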; settings: E. coli DRC39 acrAB, higher = more signal, called active from +8 up or from −8 down
# [18] = growth of efflux-deficient E. coli DRC39 – strain DRC39, OD650, 48 h, E. coli filamentation inducers, primary screen (AID 1179);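 note: screen aims at cell division blockers that make cells filament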; settings: E. coli DRC39 delta-acrAB growth, higher = more signal, called active from +8 up or from −8 down
# [19] = viability profiling in RPMI8226 myeloma cells – cell-based, resazurin fluorescence, basal, 24 h, PK04 Diversity Set, profiling panel (AID 1180); settings: higher = more signal;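 note: RPMI8826 multiple myeloma cell line at 5000 cells per well; test concentration not given here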
# [20] = target: E3 ubiquitin-protein ligase XIAP (Homo sapiens) (UniProt P98170); experiment: small molecules binding XIAP protein – biophysical, small-molecule microarray, fluorescence 635 nm, primary screen (AID 1181); settings: higher = more signal;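 note: score merges 667 nm emission and signal to noise over triplicate slides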
# Chain of E3 ubiquitin-protein ligase XIAP (Homo sapiens) (P98170 whole entry, looked up): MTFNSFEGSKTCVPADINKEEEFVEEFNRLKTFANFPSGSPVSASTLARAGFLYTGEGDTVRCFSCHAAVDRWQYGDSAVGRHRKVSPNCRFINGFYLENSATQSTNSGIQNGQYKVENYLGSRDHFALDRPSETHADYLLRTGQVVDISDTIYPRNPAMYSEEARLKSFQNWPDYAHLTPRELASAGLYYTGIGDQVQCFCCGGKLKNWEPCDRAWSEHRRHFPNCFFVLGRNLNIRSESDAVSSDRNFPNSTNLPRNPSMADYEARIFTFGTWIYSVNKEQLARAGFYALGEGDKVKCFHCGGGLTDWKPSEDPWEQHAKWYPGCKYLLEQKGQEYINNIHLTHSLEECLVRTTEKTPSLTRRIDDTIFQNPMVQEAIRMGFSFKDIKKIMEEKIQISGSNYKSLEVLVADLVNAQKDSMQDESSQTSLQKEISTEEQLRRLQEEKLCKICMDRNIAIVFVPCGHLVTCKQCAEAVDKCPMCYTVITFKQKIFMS
Compound,z-score [1],z-score [2],z-score [3],z-score [4],z-score [5],z-score [6],z-score [7],z-score [8],z-score [9],z-score [10],z-score [11],z-score [12],z-score [13],composite z-score [14],z-score [15],z-score [16],z-score [17],z-score [18],z-score [19],composite z-score [20]
C=C(CCCC)/C(=C/C[C@H](OC(C)=O)c1ccc(OCCO)cc1)c1cc(C(=O)OC)ccc1OC,0.899,1.18,1.74,-2.88,-1.83,2.2,0.151 (inactive),-0.864,-0.957,1.09 (inactive),0.757,-1.06 (inactive),-0.0396 (inactive),-0.793 (inactive),0.825 (inactive),-0.0587 (inactive),0.487 (inactive),0.371 (inactive),0.621,0.0977
COCC1=C2[C@@H](CCc3ccccc3)OB(O)C[C@@H]2[C@@H]2C(=O)N(C)C(=O)[C@@H]2C1,-0.0482,-0.184,-0.187,-0.145,-0.126,-1.54,0.176 (inactive),-0.0658,-0.239,-0.425 (inactive),-0.227,-0.926 (inactive),-0.439 (inactive),-0.173 (inactive),0.294 (inactive),0.0903 (inactive),-0.0919 (inactive),0.0253 (inactive),-0.377,0.0512
C=CCNC(=O)[C@@H]1[C@H]2C(=O)O[C@H](c3ccccc3)[C@H](c3ccccc3)N2[C@H](c2ccc(O)cc2)[C@@]12C(=O)N(C(=O)OCCOC)c1ccc(C#CCCO)cc12,2.21,1.14,0.723,-0.824,0.262,-0.707,0.152 (inactive),-0.15,-0.839,0.292 (inactive),0.02,-0.363 (inactive),-1.12 (inactive),-0.855 (inactive),0.249 (inactive),0.782 (inactive),0.37 (inactive),0.479 (inactive),-0.299,-0.0749
CCOC(=O)C[C@H]1[C@H](OC(=O)c2ccc(-c3ccccc3)cc2)[C@@H](NC(=O)Cc2ccc(OC)cc2)c2cc(OCCCO)ccc2N1C(=O)Cc1ccc(OC)cc1,0.368,0.0052,0.834,0.191,-0.102,2.01,0.262 (inactive),-0.198,-0.128,0.207 (inactive),-0.0383,0.574 (inactive),0.796 (inactive),0.593 (inactive),0.149 (inactive),1.78 (inactive),1.01 (inactive),0.622 (inactive),0.643,-0.0118
[N-]=[N+]=NC[C@H](Cc1ccccc1)NC(=O)c1ccccc1,0.431,0.474,0.611,0.357,0.661,0.581,0.219 (inactive),-0.0299,0.171,1.19 (inactive),0.198,-3.7 (inactive),1.46 (inactive),-0.178 (inactive),-0.382 (inactive),-0.401 (inactive),0.487 (inactive),0.352 (inactive),0.839,-0.394
[N-]=[N+]=NCc1ccccc1[C@@H]1OC(c2ccc(OCCCO)cc2)=N[C@]1(Cc1ccccc1)C(=O)NCCN1CCOCC1,0.239,1.09,0.91,-0.887,0.185,1.14,0.69 (inactive),-0.191,0.424,1.26 (inactive),-0.195,-0.559 (inactive),0.162 (inactive),1.16 (inactive),-0.279 (inactive),1.89 (inactive),2.23 (inactive),0.528 (inactive),-0.0015,-0.0125
O=C1OCCC=C[C@H]2OC34C=CCN(c5ccc(Cl)cc5)C(=O)[C@H]3N(CCCCCCO)C(=O)[C@@H]4C12 (stereo not given in full),1.26,-0.043,1.21,1.69,-1.1,1,0.335 (inactive),-0.0541,1.34,0.97 (inactive),0.546,-0.247 (inactive),1.35 (inactive),-0.477 (inactive),-0.786 (inactive),0.311 (inactive),1.38 (inactive),1.74 (inactive),1.23,-0.474
Cc1ccc(S[C@]2(C(=O)NCc3ccccc3)CC(=O)N(Cc3cc(C(F)(F)F)cc(C(F)(F)F)c3)[C@@H]2c2ccc(CO)cc2I)cc1,0.666,0.336,-0.165,-1.87,-2.22,0.994,-0.00208 (inactive),-0.133,-0.713,0.772 (inactive),1.24,-3.9 (inactive),-2.82 (inactive),-0.459 (inactive),0.0214 (inactive),-0.741 (inactive),0.671 (inactive),0.602 (inactive),-1.17,-0.0622
COCCOC(=O)N1C(=O)[C@@]2(c3cc(C#CCCO)ccc31)[C@H](C(=O)N1CCCCCCC1)[C@H]1C(=O)O[C@H](c3ccccc3)[C@H](c3ccccc3)N1[C@@H]2c1ccccc1OCCO,0.862,1.45,0.566,-2.12,-1.62,-0.292,-0.0643 (inactive),-0.815,-0.513,1 (inactive),-0.0873,0.348 (inactive),0.413 (inactive),-0.0989 (inactive),0.898 (inactive),0.881 (inactive),-0.759 (inactive),-0.359 (inactive),0.3,0.113
